# Source: ChEMBL document CHEMBL3433997, “St. Jude Leishmania screening dataset” (2016)
# What was measured:
# Type in all cases: functional
# [1] = target: Solute carrier family 2, facilitated glucose transporter member 1 (Homo sapiens) (UniProt P11166); assay: ST_JUDE_LEISH: Cytotoxicity at 2uM final concentration against transgenic Leishmania Mexicana promastigotes LmGLUT1 that are glucose transport deficient and complemented with the human glucose transporter GLUT1. Activity is measured by DNA content using SYBR green in vitro
# [2] = target: Hexose transporter 1 (Plasmodium falciparum) (UniProt O97467); assay: ST_JUDE_LEISH: Cytotoxicity at 2uM final concentration against transgenic Leishmania Mexicana promastigotes LmPfHT that are glucose transport deficient and complemented with the Plasmodium falciparum hexose transporter. Activity is measured by DNA content using SYBR green in vitro
# [3] = target: Glucose transporter (Leishmania mexicana) (UniProt O61059); assay: ST_JUDE_LEISH: Cytotoxicity at 2uM final concentration against transgenic Leishmania Mexicana promastigotes LmGT2 that are glucose transport deficient and complemented with the L. Mexicana glucose transporter 2. Activity is measured by DNA content using SYBR green in vitro
# Chain of Solute carrier family 2, facilitated glucose transporter member 1 (Homo sapiens) (P11166 whole entry): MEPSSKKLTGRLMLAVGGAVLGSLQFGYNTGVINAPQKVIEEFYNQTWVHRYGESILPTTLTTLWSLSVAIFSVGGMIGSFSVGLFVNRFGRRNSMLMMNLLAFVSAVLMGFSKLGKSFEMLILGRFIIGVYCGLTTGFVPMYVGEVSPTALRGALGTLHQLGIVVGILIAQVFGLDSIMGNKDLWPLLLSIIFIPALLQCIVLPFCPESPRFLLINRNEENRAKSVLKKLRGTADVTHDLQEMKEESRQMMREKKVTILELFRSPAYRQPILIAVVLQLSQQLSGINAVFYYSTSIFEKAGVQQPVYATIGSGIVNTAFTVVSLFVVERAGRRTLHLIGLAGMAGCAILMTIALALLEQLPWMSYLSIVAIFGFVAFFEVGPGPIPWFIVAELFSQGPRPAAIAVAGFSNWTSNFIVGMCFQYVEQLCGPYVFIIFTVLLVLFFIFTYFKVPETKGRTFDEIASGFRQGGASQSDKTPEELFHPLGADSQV
Structure (SMILES),inhibition [1],inhibition [2],inhibition [3]
NC(=O)C1CCN(Cc2cccc(-c3ccc(-c4nc5cc(C(F)(F)F)ccc5[nH]4)cc3)c2)CC1,-1.36%,-1.5%,-2.94%
OC(CNc1ccnc(Nc2ccccc2)n1)c1cccc(C(F)(F)F)c1 (stereo unspecified),4.65%,4.22%,0.68%
CCOc1ccccc1CNc1nccc(NCCc2cn(C)c3ccccc23)n1,7.77%,3.5%,2.49%
Cc1cccc2nc(-c3cccc(-c4ccc(NC(=O)Cc5ccccn5)cc4)c3)[nH]c12,4.3%,2.5%,2.64%
COc1ccc(CNCc2cccc(-c3cccc(-c4nc5cc(C(F)(F)F)ccc5[nH]4)c3)c2)cc1,5.4%,4.65%,3.48%
O=C(NCCCN1CCOCC1)c1csc(Nc2ccc(Cl)c(Cl)c2)n1,0.69%,0.58%,0.12%
COc1cc(C)nc2ccc(NC(=O)c3cc(C(F)(F)F)cc(C(F)(F)F)c3)cc12,16.3%,12.8%,10.1%
Cc1cc(C(=O)CN2C(=O)NC(C)(c3ccc4ccccc4c3)C2=O)c(C)n1Cc1ccco1 (stereo unspecified),-0.27%,-1.11%,-4.18%
COc1cc(C(=O)N2COCC(CCCN3CCC(N4CCCC4)CC3)(c3ccc(Cl)c(Cl)c3)C2)cc(OC)c1OC (stereo unspecified),3.3%,3.39%,3.67%
Cc1c(F)cc(C(=O)NC2CC2)cc1-c1ccc2c(cnn2S(=O)(=O)c2ccc(Cl)s2)c1,3.04%,1.53%,0.9%
O=C(Nc1ccc(C(F)(F)F)cc1)Nc1ccccc1N1CCNCC1,2.1%,1.1%,6.58%
Fc1cccc(COc2ccc(Nc3ncnc4ccc(C#C[C@H]5CCCN5)cc34)cc2Cl)c1,1.39%,1.5%,2.2%
